# Active and inactive are the calls of the source. The calls were made as follows: active = hit-call score of the fitted dose curve at least 0.9, where 1 is the maximum; inactive = score below 0.9.
# Molecular target: Retinoic acid receptor alpha (Homo sapiens) (UniProt P10276)
# Assay: ATG_DR5_RAR_CIS: Attagene CIS-FACTORIAL HepG2 Assay for human Retinoic Acid Receptor Alpha (RARE), DR5 submotif (AID 2282934);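 as to AC50: reporter responds to endogenous RAR alpha beta and gamma in HepG2 not RARA alone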
# Conditions: HepG2 Attagene cis-factorial RARE DR5 reporter, mRNA; actives raise or lower the signal
# Protocol: ATG_CIS is a cell-based, multiplexed-readout assay that uses HepG2, a human liver cell line, with measurements taken at 24 hours after chemical dosing in a 24-well plate.ATG_DR5_RAR_CIS is one of 52 assay component(s) measured or calculated from the ATG_CIS assay. It is designed to make measurements of mRNA induction, a form of inducible reporter, as detected with fluorescence intensity signals by Reverse transcription polymerase chain reaction (RT-PCR) and Capillary electrophoresis technology.Data from the assay component ATG_DR5_RAR_CIS was analyzed into 1 assay endpoint. This assay endpoint, ATG_DR5_CIS, was analyzed with bidirectional fitting relative to DMSO as the negative control and baseline of activity. Using a type of inducible reporter, measures of mRNA for gain or loss-of-signal activity can be used to understand the reporter gene at the transcription factor-level as they relate to the gene RARA and RARB and RARG. Furthermore, this assay endpoint can be referred to as a primary readout, because this assay has produced multiple assay endpoints where this one serves a reporter gene function. To generalize the intended target to other relatable targets, this assay endpoint is annotated to the nuclear receptor intended target family, where the subfamily is non-steroidal.
# Human liver HepG2 cells are transiently transfected with multiple reporter transcription units (MRTUs) in 6-well plates using FuGene 6 reagent (Roche; 3 ml FuGene/1 mg DNA). The MRTU constructs are regulated by a cis-regulating element (promoter). […] A major difference between the CIS and TRANS system is that in CIS activities of endogenous TFs are measured, whereas the TRANS assay evaluates changes in activities of exogenous, chimeric NR-Gal4 proteins. […] At the end of 24 hour incubation, total RNA was isolated using TriZol reagent (Invitrogen). The isolated RNA is then reverse-transcribed using oligo(dT) primer and Mo-MLV reverse transcriptase (Invitrogen) with DNAse I (Ambion) treatment for 30 min. The one-tenth of the produced cDNA was amplified by PCR using Taq DNA polymerase (Invitrogen) and two reporter sequence-specific primers. The PCR products were fluorescently labeled by primer extension with 6-arboxyfluorescein (6-FAM) 5'-labeled reporter sequence-specific primer (2 min at 95 C, 20 s at 68 C and 10 min at 72 C) and these products were digested with 5U of HpaI (New England Biolabs) for 2h at 37 C. The fragments were purified using Qiaquick PCR columns (Qiagen), analyzed on an ABI 3130xL genetic analyzer (Applied Biosystems) with peak positions identified by using a set of X-rhodamine (ROX)-labeled MapMarker1000 molecular weight standards (BioVentures). The raw capillary electrophoresis data was processed using Attagraph software (Attagene).
# Retinoic acid receptor alpha (Homo sapiens), sequence (P10276 whole entry, looked up): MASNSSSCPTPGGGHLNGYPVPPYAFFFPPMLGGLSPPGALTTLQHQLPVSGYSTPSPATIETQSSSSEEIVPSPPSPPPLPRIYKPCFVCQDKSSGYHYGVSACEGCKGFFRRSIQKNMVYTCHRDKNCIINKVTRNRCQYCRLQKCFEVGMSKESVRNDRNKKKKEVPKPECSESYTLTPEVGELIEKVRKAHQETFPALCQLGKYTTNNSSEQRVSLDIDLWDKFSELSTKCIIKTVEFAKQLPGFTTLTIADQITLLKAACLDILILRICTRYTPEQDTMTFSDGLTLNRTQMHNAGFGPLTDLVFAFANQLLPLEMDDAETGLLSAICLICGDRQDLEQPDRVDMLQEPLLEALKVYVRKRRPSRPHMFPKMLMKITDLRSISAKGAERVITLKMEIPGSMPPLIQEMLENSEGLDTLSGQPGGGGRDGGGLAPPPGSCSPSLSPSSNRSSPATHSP
Compound,outcome,AC50
COCCCOCCCOC,inactive,–
CCOC(=O)N1CCC(=C2c3ccc(Cl)cc3CCc3cccnc32)CC1,inactive,–
O=C(O)c1cc(Cl)cc([N+](=O)[O-])c1Cl,inactive,–
CC(C)COC(=O)C=Cc1ccccc1,inactive,–
CCCCCCCC/C=C\CCCCCCCC(=O)OCCO,–,59.4 µM (active)
NC(=O)C1CO1 (stereo not given),inactive,–
c1c[nH]cn1,inactive,–
NCCCN1CCN(CCCN)CC1,inactive,–
Cc1cc(C)c(C)c(C)c1,inactive,–
CC1=CC[C@H]2C[C@@H]1C2(C)C,inactive,–
CC(=O)OCc1ccco1,inactive,–
O=C(C(Cl)Cl)N1CCOC12CCCCC2,inactive,–
CC(=O)[C@@]1(O)CC[C@H]2[C@@H]3C[C@H](C)C4=CC(=O)C=C[C@]4(C)[C@@]3(F)[C@@H](O)C[C@@]21C,–,100 µM (active)
COc1ccc(NC(C)=O)cc1N,inactive,–
[Cl][In]([Cl])[Cl],inactive,–
CC(C)C(=O)C(C)C,inactive,–
NNC(=O)c1cccc(C(=O)NN)c1,inactive,–
CC(C)CCCC(C)CC=O (stereo not given),inactive,–
CCCC(C)CCC(C)=O (stereo not given),inactive,–
Nc1ccc(N)c(Cl)c1,–,33.4 µM (active)

Compound,outcome,AC50
c1ccc2c(c1)ccc1ncccc12,–,58 µM (active)
Cc1cccc(C(=O)O)c1,inactive,–
O=C(OCC1CCC2OC2C1)C1CCC2OC2C1 (stereo not given),inactive,–
O=C(Nc1ccccc1SSc1ccccc1NC(=O)c1ccccc1)c1ccccc1,inactive,–
C=CC=CC=CCCCCC,inactive,–
CC1(C)O[C@@H]2C[C@H]3[C@@H]4C[C@H](F)C5=CC(=O)CC[C@]5(C)[C@H]4[C@@H](O)C[C@]3(C)[C@]2(C(=O)CO)O1,inactive,–
Cc1cc(C)c(C)c(O)c1,inactive,–
Cc1cc(C)c(C)cc1C,inactive,–
ON(Cc1ccccc1)Cc1ccccc1,inactive,–
O=C(c1ccccc1)c1ccc(O)c(O)c1O,inactive,–
C=CCOCC(O)CCl (stereo not given),inactive,–
CCCCCCCOC(=O)CCC,inactive,–
CC(C)(C)C(=O)C=Cc1ccc(Cl)cc1,inactive,–
CN1C(=O)N(C)C(O)C1O (stereo not given),inactive,–
O=C1C(N(CO)C(=O)NCO)N(CO)C(=O)N1CO (stereo not given),inactive,–
CCOc1nc(F)cc2nc(S(=O)(=O)Nc3c(Cl)cccc3C(=O)OC)nn12,inactive,–
SCCc1cnccn1,–,27.6 µM (active)
CCCC(=O)OCc1ccccc1,inactive,–
CC(CC=O)c1ccccc1 (stereo not given),inactive,–
NC(=O)NNC(N)=O,inactive,–

# From PubChem BioAssay (EPA / NIEHS)
